Test results reported in ChEMBL document CHEMBL1961873, “Compounds: GSK PKIS; Assays: Nanosyn kinase panel” (2012).

Tests used:
[1] = system: Proto-oncogene tyrosine-protein kinase receptor Ret (Homo sapiens), P07949 [Y791F]; settings: at 1 µM
[2] = biological target: Macrophage-stimulating protein receptor (Homo sapiens) (UniProt Q04912); settings: at 0.1 µM
[3] = biological target: Macrophage-stimulating protein receptor (Homo sapiens) (UniProt Q04912); settings: at 1 µM
[4] = biological target: Proto-oncogene tyrosine-protein kinase ROS (Homo sapiens) (UniProt P08922); settings: at 0.1 µM
[5] = biological target: Proto-oncogene tyrosine-protein kinase ROS (Homo sapiens) (UniProt P08922); settings: at 1 µM
[6] = biological target: Proto-oncogene tyrosine-protein kinase Src (Homo sapiens) (UniProt P12931); settings: at 0.1 µM
Chain of Proto-oncogene tyrosine-protein kinase Src (Homo sapiens) (P12931 2-536 limits assumed): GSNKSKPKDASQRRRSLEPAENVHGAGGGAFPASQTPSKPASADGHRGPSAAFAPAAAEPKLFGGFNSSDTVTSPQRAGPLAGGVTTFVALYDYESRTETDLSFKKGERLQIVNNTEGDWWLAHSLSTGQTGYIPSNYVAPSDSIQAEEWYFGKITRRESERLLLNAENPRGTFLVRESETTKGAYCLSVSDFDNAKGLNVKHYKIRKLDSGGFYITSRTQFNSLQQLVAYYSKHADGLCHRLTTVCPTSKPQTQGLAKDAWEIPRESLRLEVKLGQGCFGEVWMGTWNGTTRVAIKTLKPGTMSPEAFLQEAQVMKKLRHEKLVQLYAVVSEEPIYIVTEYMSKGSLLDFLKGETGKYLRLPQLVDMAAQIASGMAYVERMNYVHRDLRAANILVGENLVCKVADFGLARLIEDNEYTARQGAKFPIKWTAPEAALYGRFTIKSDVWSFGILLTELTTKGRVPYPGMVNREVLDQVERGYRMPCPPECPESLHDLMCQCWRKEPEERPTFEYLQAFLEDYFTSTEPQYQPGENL

[7] = biological target: Proto-oncogene tyrosine-protein kinase Src (Homo sapiens) (UniProt P12931); settings: at 1 µM
[8] = biological target: Tyrosine-protein kinase Srms (Homo sapiens) (UniProt Q9H3Y6); settings: at 0.1 µM
Chain of Tyrosine-protein kinase Srms (Homo sapiens) (Q9H3Y6 whole entry): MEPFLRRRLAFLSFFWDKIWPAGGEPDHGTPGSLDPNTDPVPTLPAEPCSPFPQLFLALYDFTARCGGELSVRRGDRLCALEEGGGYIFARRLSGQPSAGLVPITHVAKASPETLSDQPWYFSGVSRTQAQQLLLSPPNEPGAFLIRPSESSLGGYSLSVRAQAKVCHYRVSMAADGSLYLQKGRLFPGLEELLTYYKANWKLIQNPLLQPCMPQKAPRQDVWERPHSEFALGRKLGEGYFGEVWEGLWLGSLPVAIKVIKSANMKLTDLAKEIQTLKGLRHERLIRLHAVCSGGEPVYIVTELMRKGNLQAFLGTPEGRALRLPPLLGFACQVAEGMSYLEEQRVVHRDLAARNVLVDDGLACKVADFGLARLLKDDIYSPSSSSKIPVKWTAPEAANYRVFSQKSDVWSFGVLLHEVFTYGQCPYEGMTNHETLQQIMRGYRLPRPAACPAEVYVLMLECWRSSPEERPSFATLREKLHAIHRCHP

[9] = biological target: Tyrosine-protein kinase Srms (Homo sapiens) (UniProt Q9H3Y6); settings: at 1 µM
[10] = biological target: Tyrosine-protein kinase SYK (Homo sapiens) (UniProt P43405); settings: at 0.1 µM
[11] = biological target: Tyrosine-protein kinase SYK (Homo sapiens) (UniProt P43405); settings: at 1 µM
[12] = biological target: T1, Tyrosine-protein kinase Tec (Homo sapiens) (UniProt P42680); settings: at 0.1 µM
T1 sequence (whole entry): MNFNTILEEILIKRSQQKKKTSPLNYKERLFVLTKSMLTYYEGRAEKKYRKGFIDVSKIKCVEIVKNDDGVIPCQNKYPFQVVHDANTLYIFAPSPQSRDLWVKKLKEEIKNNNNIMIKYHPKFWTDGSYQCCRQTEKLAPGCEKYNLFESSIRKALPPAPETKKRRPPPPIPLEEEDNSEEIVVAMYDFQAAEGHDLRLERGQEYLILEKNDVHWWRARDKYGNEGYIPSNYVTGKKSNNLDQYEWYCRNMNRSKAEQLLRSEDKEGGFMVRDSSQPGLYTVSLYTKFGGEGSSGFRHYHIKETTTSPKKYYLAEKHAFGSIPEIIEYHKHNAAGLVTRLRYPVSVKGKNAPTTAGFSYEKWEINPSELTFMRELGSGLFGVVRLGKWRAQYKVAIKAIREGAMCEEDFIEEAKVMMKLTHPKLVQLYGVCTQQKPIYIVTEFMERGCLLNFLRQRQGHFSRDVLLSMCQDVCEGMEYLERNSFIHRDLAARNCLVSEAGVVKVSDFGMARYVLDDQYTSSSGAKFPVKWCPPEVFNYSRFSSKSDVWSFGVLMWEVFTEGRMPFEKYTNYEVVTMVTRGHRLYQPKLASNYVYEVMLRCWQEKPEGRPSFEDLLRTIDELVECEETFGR

[13] = biological target: T1, Tyrosine-protein kinase Tec (Homo sapiens); settings: at 1 µM
[14] = biological target: Angiopoietin-1 receptor (Homo sapiens) (UniProt Q02763); settings: at 0.1 µM
[15] = biological target: Angiopoietin-1 receptor (Homo sapiens) (UniProt Q02763); settings: at 1 µM
[16] = biological target: T2, Non-receptor tyrosine-protein kinase TNK1 (Homo sapiens) (UniProt Q13470); settings: at 0.1 µM
T2 sequence (whole entry): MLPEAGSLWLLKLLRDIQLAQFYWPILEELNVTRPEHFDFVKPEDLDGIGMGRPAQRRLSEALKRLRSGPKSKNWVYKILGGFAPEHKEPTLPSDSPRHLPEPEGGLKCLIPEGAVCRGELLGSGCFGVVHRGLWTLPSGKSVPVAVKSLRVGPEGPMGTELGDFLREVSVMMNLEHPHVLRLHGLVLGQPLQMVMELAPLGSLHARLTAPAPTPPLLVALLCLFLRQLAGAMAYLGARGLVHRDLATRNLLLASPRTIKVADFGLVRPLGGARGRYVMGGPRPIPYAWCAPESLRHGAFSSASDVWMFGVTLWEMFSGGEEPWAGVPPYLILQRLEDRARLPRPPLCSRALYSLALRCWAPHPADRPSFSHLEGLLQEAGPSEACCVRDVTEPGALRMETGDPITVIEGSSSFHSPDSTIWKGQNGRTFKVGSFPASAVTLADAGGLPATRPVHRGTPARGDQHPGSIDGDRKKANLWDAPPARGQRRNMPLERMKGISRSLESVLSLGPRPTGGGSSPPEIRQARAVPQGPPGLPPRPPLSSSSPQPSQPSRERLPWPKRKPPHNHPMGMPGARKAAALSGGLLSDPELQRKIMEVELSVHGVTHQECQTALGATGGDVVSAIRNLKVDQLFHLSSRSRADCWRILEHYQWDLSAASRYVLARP

[17] = biological target: T2, Non-receptor tyrosine-protein kinase TNK1 (Homo sapiens); settings: at 1 µM
[18] = biological target: Activated CDC42 kinase 1 (Homo sapiens) (UniProt Q07912); settings: at 0.1 µM
Chain of Activated CDC42 kinase 1 (Homo sapiens) (Q07912 whole entry, looked up): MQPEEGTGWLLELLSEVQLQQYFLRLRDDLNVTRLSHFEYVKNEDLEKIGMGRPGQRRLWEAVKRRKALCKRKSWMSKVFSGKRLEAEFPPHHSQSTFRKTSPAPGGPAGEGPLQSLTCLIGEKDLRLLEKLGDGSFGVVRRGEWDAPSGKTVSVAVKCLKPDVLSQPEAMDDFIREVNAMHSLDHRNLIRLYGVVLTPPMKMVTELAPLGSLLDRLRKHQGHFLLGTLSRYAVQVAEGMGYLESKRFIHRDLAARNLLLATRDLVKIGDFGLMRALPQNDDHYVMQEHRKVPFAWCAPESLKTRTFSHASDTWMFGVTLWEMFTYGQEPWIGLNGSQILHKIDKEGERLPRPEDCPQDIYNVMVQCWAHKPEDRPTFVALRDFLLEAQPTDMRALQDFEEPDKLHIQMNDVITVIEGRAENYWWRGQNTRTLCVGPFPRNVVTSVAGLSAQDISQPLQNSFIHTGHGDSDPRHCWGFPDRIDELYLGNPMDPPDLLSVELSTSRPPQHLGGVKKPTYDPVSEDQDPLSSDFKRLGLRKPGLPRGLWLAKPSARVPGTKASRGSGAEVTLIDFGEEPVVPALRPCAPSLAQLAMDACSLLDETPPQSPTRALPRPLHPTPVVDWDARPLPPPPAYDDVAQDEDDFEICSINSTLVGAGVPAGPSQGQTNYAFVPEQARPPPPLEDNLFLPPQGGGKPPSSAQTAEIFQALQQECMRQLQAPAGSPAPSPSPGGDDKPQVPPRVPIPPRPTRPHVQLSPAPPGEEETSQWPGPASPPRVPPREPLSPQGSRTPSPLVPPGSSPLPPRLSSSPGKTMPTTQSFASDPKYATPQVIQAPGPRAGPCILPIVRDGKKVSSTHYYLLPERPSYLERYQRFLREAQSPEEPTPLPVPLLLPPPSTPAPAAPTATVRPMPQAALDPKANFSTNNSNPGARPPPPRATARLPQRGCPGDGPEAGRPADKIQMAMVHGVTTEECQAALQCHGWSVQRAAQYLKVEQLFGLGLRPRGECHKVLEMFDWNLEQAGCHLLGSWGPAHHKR

[19] = biological target: Activated CDC42 kinase 1 (Homo sapiens) (UniProt Q07912); settings: at 1 µM
[20] = biological target: High affinity nerve growth factor receptor (Homo sapiens) (UniProt P04629); settings: at 0.1 µM;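 also: each value is a mean of replicate percent inhibition readings against TRKA kinase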
Chain of High affinity nerve growth factor receptor (Homo sapiens) (P04629 33-796 limits assumed): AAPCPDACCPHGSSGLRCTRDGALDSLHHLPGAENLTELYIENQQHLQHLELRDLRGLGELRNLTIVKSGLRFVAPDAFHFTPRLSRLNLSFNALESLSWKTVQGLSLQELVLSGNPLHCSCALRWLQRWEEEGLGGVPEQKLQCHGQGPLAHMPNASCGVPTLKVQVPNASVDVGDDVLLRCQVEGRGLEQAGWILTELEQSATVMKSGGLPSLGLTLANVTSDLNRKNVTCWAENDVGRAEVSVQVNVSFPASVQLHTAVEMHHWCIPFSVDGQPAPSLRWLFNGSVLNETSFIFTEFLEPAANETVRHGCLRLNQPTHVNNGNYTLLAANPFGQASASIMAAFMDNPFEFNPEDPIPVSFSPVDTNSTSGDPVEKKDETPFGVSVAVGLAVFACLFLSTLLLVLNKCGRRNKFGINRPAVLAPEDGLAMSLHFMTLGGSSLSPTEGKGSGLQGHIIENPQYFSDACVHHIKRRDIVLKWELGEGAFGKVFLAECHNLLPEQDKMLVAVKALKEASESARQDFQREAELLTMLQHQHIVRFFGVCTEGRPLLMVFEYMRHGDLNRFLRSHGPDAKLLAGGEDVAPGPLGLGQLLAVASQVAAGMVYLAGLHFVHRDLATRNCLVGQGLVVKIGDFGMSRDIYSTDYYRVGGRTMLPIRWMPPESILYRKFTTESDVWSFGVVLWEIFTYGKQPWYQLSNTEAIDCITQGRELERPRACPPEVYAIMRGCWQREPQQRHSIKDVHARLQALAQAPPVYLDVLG

Chain of Macrophage-stimulating protein receptor (Homo sapiens) (Q04912 25-304 limits assumed): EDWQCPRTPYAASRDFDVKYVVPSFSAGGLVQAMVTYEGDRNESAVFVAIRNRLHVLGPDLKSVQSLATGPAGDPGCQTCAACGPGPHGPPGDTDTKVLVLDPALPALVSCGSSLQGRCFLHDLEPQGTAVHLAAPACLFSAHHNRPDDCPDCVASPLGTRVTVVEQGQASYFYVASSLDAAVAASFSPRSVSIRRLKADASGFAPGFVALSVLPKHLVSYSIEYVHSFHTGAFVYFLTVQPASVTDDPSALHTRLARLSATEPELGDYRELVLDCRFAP
Chain of Macrophage-stimulating protein receptor (Homo sapiens) (Q04912 310-1400 limits assumed): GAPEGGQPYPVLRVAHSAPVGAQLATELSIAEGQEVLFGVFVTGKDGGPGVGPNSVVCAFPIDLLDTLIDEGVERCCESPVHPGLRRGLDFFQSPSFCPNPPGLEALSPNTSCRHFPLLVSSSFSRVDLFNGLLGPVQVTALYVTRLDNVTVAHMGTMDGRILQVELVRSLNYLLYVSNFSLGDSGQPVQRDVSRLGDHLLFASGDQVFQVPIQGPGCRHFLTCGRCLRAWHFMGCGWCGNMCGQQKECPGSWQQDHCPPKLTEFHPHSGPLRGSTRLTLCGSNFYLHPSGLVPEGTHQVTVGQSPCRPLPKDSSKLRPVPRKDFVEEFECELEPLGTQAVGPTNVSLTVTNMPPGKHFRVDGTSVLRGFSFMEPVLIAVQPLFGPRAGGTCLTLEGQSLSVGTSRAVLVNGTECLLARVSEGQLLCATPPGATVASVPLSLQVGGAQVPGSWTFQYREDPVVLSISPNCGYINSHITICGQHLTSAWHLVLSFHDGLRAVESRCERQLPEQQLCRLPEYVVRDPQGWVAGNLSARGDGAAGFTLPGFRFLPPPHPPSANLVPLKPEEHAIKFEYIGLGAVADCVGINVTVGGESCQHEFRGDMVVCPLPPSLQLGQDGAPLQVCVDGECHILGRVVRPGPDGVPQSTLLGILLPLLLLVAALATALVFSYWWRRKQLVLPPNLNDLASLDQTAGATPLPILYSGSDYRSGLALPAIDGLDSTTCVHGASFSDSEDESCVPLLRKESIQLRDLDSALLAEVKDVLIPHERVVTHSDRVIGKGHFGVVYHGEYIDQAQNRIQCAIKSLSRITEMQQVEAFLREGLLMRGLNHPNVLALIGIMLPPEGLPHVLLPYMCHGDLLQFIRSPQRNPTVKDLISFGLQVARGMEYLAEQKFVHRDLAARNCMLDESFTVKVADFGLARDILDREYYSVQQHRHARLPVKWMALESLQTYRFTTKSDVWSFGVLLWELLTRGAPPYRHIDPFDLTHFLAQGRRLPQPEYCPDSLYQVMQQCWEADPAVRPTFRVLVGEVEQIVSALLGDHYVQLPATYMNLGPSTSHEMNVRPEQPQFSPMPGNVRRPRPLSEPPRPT

| Compound | inhibition [1] [%] | inhibition [2] [%] | inhibition [3] [%] | inhibition [4] [%] | inhibition [5] [%] | inhibition [6] [%] | inhibition [7] [%] | inhibition [8] [%] | inhibition [9] [%] | inhibition [10] [%] | inhibition [11] [%] | inhibition [12] [%] | inhibition [13] [%] | inhibition [14] [%] | inhibition [15] [%] | inhibition [16] [%] | inhibition [17] [%] | inhibition [18] [%] | inhibition [19] [%] | inhibition [20] [%] |
| --- | --- | --- | --- | --- | --- | --- | --- | --- | --- | --- | --- | --- | --- | --- | --- | --- | --- | --- | --- | --- |
| COc1cc2ncn(-c3cc(OCc4ccccc4C(F)(F)F)c(C(C)=O)s3)c2cc1OC | 12.8 | 2.88 | 20 | 0.39 | 7.62 | 6.86 | 6.06 | -2.02 | 0.82 | 0.3 | -5.75 | -0.08 | 5.16 | 1.54 | 8.41 | 0.64 | 23.6 | 1.52 | 3.29 | 2.3 |
| CN(C)CCCNc1nccc(-c2c(-c3ccc(F)cc3)nn3cc(C(F)(F)F)ccc23)n1 | 13.2 | 3.96 | 5.64 | 3.75 | 7.77 | 16.6 | 9.03 | 0.42 | 0.14 | -3.32 | -0.03 | -0.2 | 1.41 | 5.61 | 9.58 | 1.15 | 0.39 | 0.85 | 1.33 | 4.23 |
| O=C(Nc1n[nH]c2cc(-c3cc(F)ccc3F)ccc12)C1CC1 | 11.5 | 4.71 | 1.65 | 5.51 | 5.37 | -1.08 | 8.62 | -0.64 | -2.57 | -7.24 | 1.24 | 2.72 | 4.04 | 3.35 | 9.26 | 1.68 | 7.03 | -0.01 | -0.8 | 3.75 |
| Clc1ccc(CNc2nccc(-c3cnn4ncccc34)n2)cc1 | 20.4 | -1.7 | 6.29 | 0.86 | 6.59 | 0.82 | 6.25 | 0.35 | -1.1 | 2.92 | 1.6 | 3.07 | 7.34 | 0.58 | 4.03 | 2.4 | 14.8 | 0.35 | 3.23 | 1.42 |
| CNC(=O)c1cncc(/C=C/c2c(C)cccc2C)c1 | 17.6 | 1.75 | 0.77 | -2.1 | 1.85 | 17.5 | 59 | 2.41 | 9.33 | 0.05 | -0.51 | 5.68 | 38.2 | -0.16 | 7.69 | 0.82 | 16.5 | 0.76 | 9.44 | 3.36 |
